A selection: hits, their analogues and other compounds. The true share with any hit is near 12%.
JMJD2A Tudor: qHTS Assay for Inhibitors of JMJD2A-Tudor Domain; Lysine-specific demethylase 4A (Homo sapiens), O75164; actives 4.4% (n = 390,000); AID 504339, 2011; Potency, µM (series often up to 114 µM), inactives show top-dose activity change, negative = inhibition, actives largely listed as inhibitors; AlphaScreen JMJD2A-Tudor / H3K4me3 peptide binding; note: % is set by controls: 0 for no effect and ±100 for the full control effect; nearly all actives have a fitted effect of over 50% in size
Target sequence (O75164 whole entry, looked up, the tested form may be a part): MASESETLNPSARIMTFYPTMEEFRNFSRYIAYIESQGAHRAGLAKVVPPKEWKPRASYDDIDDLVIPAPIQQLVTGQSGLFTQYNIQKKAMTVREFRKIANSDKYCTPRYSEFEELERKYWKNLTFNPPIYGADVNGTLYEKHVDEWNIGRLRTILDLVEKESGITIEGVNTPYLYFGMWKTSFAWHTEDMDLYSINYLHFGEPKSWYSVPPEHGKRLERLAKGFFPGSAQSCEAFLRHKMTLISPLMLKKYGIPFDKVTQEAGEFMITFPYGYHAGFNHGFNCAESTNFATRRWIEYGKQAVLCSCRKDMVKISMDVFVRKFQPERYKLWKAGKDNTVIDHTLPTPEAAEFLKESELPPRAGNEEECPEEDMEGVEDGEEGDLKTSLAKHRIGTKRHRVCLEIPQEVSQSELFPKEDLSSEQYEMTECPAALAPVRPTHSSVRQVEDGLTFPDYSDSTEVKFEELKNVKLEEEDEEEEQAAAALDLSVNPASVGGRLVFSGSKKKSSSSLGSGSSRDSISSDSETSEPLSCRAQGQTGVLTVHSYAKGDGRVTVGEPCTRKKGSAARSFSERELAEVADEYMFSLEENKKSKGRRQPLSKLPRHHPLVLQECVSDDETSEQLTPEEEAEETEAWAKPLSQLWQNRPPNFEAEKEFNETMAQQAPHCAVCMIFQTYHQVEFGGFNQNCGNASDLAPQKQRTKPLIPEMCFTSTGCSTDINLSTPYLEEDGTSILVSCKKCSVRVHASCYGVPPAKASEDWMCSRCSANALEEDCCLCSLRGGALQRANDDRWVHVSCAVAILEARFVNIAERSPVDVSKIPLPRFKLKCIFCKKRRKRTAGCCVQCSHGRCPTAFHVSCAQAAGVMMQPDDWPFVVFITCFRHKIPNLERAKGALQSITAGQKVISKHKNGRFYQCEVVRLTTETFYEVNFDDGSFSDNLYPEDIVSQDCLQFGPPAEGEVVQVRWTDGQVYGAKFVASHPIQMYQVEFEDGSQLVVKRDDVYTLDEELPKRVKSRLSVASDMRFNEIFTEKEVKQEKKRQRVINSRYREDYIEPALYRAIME
Sfp PPTase inh: qHTS Assay for Inhibitors of Bacillus subtilis Sfp phosphopantetheinyl transferase (PPTase). actives 3.5% (n = 310,000). Biochemical Sfp PPTase activity, qHTS. Potency, µM, for the others: largest response in the series, negative = inhibition, usual class: inhibitors;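 note: the enzyme is Sfp with the accession as filed and its product quenches rhodamine fluorescence; 0% = enzyme reaction without inhibitor and -100% = no enzyme wells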
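Buffer: 50 mM Hepes-Na pH 7.6, 10 mM MgCl2, 0.01% Nonidet P-40, 0.01% BSA. Enzyme 15 nM, pre-exposed to compound 15 min; substrates then added and fluorescence change tracked over 30 min.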
G9a block: qHTS Assay for Inhibitors of Histone Lysine Methyltransferase G9a; Histone-lysine N-methyltransferase EHMT2 (Homo sapiens), Q96KQ7; G9a H3K9 monomethylation, AlphaScreen, 2 h; Potency, µM (highest dose often 102 µM), for inactives: at the top dose activity, negative = inhibition, most hits filed as inhibitors; actives 8.8% (n = 350,000); note: % is set by controls: 0 for no effect and ±100 for the full control effect; nearly all actives have a fitted effect of over 75% in size
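AlphaScreen detection with an anti-monomethyl H3K9 antibody quantified product after a 2 h room-temperature reaction containing 500 nM biotinylated H3K9 peptide, 20 µM SAM and 20 nM enzyme, which had been preincubated 15 min with compound.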
BAZ2B block: qHTS Assay for Inhibitors of BAZ2B | Bromodomain adjacent to zinc finger domain protein 2B (Homo sapiens), Q9UIF8 | AlphaScreen BAZ2B-H3K14Ac peptide displacement | Potency, µM (highest dose often 114 µM), for inactives: at the top dose activity change, negative = inhibition, actives largely listed as inhibitors | actives 4.4% (n = 360,000) | AID 504333, 2011; note: % is set by controls: 0 for no effect and ±100 for the full control effect; nearly all actives have a fitted effect of over 60% in size
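Inhibition is scored as reduced AlphaScreen emission. The BAZ2B/b-H3(5-23)K14Ac complex (50 nM each) in PBS pH 7.4, 0.01% Tween-20 meets compound (up to 110 uM) for 30 min at RT before bead addition.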
HP1b binding inh: HTS for Inhibitors of HP1-beta Chromodomain Interactions with Methylated Histone Tails; Chromobox protein homolog 1 (Homo sapiens), P83916; AlphaScreen HP1-beta / biotin-H3K9me3 peptide binding; Potency, µM (highest dose often 114 µM), for the others: top-dose activity change, negative = inhibition, usual class: inhibitors; actives 0.56% (n = 390,000); AID 540317, 2011; note: nearly all actives have a fitted effect of over 70% in size
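HP1-beta protein (50 nM final) preincubated 30 min at room temperature with biotinylated H3(1-18)K9me3 peptide (50 nM) in PBS pH 7.4, 0.01% Tween-20, then compound added for 30 min. AlphaScreen streptavidin donor/nickel chelate acceptor beads (10 ug/mL final), 30 min dark, luminescence read.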
Starred values were filed as active, the others as inactive; ? = inconclusive; . = no result shown; [ ] = remark or other dose. Calls come from the whole dose curve; as a rule, active = well fitted curve in the direction sought with a large enough effect; inconclusive = small, poorly fitted or top-dose-only effect, or another doubt; inactive = no such curve, though single readings can be large; an effect the other way counts as inactive or inconclusive. Potency is the fitted concentration of half-maximal effect.

SMILES	JMJD2A Tudor	Sfp PPTase inh	G9a block	BAZ2B block	HP1b binding inh
O=C(O)/C(=C\c1ccc(Cl)c([N+](=O)[O-])c1)c1ccc(S(=O)(=O)N2CCCC2)s1	?	.	-4%[2.33 µM]	56µM*	-2%
Cc1ncc(N=Nc2ccccc2Cl)c(-c2ccccc2)n1	50µM*	3%	?	11µM*	16µM*
COc1ccccc1C(=O)Nc1ccc(N2CCN(Cc3ccccc3)CC2)cc1	?	6%	?	45µM*	?
CSc1nccc(-c2sc(SC)c(C#N)c2-c2ccccc2)n1	35%	-19%	116%[59 µM]	-2%	106%
COc1ccc(Cl)cc1NC(=O)CSc1nc(N2CCOCC2)nc(N2CCOCC2)n1	-15%	-16%	18%[12.7 µM]	-13%	26%
Cc1ccc(S(=O)(=O)ON2C(=O)c3ccccc3C2=O)c(C)c1	50µM*	10µM*	7.9µM*	13%	45µM*
Cc1n[nH]c(=S)n1Cc1ccccc1	?	-1%	35µM*	-15%	21%
Cc1ccc(-c2nn(-c3ccccc3)cc2CO)cc1	11%	5%	17%	7%	29%
CCOC(=O)N1CCN(S(=O)(=O)c2ccc(C(=O)Nc3nc4c(s3)CC(C)CC4)cc2)CC1 (stereo not given)	-16%	21%	-8%	-2%	11%
COc1cc(OC)c(C(=O)/C=C/c2ccccc2)c(O)c1O	?	-21%	-16%[12.7 µM]	?	-23%
COc1cccc(/C=N/Nc2ccc(S(=O)(=O)O)cc2)c1O	-15%	?	2.2µM*	?	27%
NC(=O)COC(=O)CC(NC(N)=O)c1ccc(Cl)cc1 (stereo not given)	-4%	4%	-25%	-4%	20%
COCCn1c(SCc2ccc(F)cc2)nc2c1c(=O)[nH]c(=O)n2C	-7%	45µM*	.	3%	?
COC(=O)C1=C(C)N(C)C(=O)NC1c1cc2c(cc1Br)OCO2 (stereo not given)	-22%	23%	.	-7%	13%
Cc1ccc(NC(=O)CN2CCC(NC(=O)Cc3ccccc3)CC2)cc1C	-12%	1%	30%	-22%	44%
CSc1ccccc1N1CCN(C(=O)Nc2ccc3c(c2)NC(=O)CO3)CC1	-25%	11%	-49%	?	-14%
CCOC(=O)c1ccc(NC2(c3ccccc3)C(=O)c3ccccc3C2=O)cc1	?	.	?	-29%[57.1 µM]	1%
O=C(c1ccccc1)c1ccc(OCC(O)CNC2CCCc3ccccc32)cc1 (stereo not given)	10µM*	-10%	10µM*	50µM*	?
O=C(NC(=S)NCCc1ccccc1)c1ccccc1	-16%	4%	-6%[2.33 µM]	-7%	16%
O=C(NC(=S)NC1C2CC3CC(C2)CC1C3)C12CC3CC(CC(C3)C1)C2 (stereo not given)	?	-6%	?	-11%	-6%
Cc1sc2nc(CN3CCOCC3)nc(N3CCOCC3)c2c1C	?	?	3.5µM*	50µM*	?
CN1C(=O)/C(=C\c2cc(N=Nc3ccccc3)ccc2O)SC1=S	40µM*	-2%	8.9µM*	3.5µM*	-65%
Cc1ccc(/C=N/N2CCN(Cc3cccc4ccccc34)CC2)s1	-31%	8%	20%[0.501 µM]	-6%	-20%
COc1ccc(/C(O)=C2/C(=O)C(=O)N(CCCN3CCOCC3)C2c2ccc(OC)cc2)cc1 (stereo not given)	4%	-2%	.	-10%	29%
O=C(NNS(=O)(=O)c1ccccc1[N+](=O)[O-])c1cccnc1	4%[11.4 µM]	-20%	.	?	7%
SMILES	JMJD2A Tudor	Sfp PPTase inh	G9a block	BAZ2B block	HP1b binding inh
Cc1cc2c(cc(C(=O)OC(C(=O)NCc3ccco3)C(C)C)n2C)o1 (stereo not given)	?	?	40µM*	?	-15%
COc1ccc(S(=O)(=O)N2CCCCCC2)cc1C(=O)N(C)Cc1ccco1	-12%	.	10%[0.501 µM]	-19%	35%
CCn1ccnc1CN1CCN(CCC(C)C)C(CCO)C1 (stereo not given)	-3%	-15%	5%	-3%	21%
Brc1ccc(CSc2nccn2-c2ccccc2)cc1	56µM*	-5%	45µM*	40µM*	?
COc1cccc(NC(=S)NC2CC3CCCC(C2)N3CC(C)C)c1 (stereo not given)	-14%	-6%	.	5%	20%
O=C1C(c2[nH]c3ccc(S(=O)(=O)O)cc3c2O)=Nc2ccc(S(=O)(=O)O)cc21	.	22µM*	18µM*	.	.
COc1ccc(-c2nc(-c3ccccc3)c(-c3cc([N+](=O)[O-])ccc3C)[nH]2)cc1O	45µM*	12%	50µM*	40µM*	?
CN(C)C=NC1=NN(c2cccc(C(F)(F)F)c2)CC1	?	6%	2.2µM*	?	-13%
Cc1cccc(C(=O)NC2CCN(C(=O)Nc3ccc(F)cc3)CC2)c1	-1%	11%	79µM*	-2%	-5%
COc1cc(Br)c(CC2c3cc(OC)c(OC)cc3CCN2C)cc1OC (stereo not given)	-12%	4%	.	.	5%
C(=C\c1ccco1)/C1=NN(c2ccccc2)C(c2ccco2)C1 (stereo not given)	31%	28µM*	-1%[59 µM]	?	55%
CCN1C(=O)NC(c2ccccc2)(c2ccccc2)C1=O	4%	.	.	.	39%
NC(=O)CC(NC(=O)c1ccccc1)c1ccc(N2CCN(c3ccccc3)CC2)c([N+](=O)[O-])c1 (stereo not given)	-15%	-15%	.	-9%	44%
COc1ccc(/C=C2\SC(c3ccc(C)cc3)=NC2=O)cc1OC	28µM*	?	2.2µM*	-19%	20µM*
COc1ccc(CCC(=O)NCCc2csc(-c3cccc(C)c3)n2)cc1	-10%	.	0%[59 µM]	5%	23%[57 µM]
Cc1cs/c(=N\N=C\c2ccccc2)n1Cc1ccco1	35µM*	-20%	14µM*	13µM*	?
CCOC(=O)c1cc2oc(C(c3nnnn3C3CCCCC3)N3CCOCC3)cc2[nH]1 (stereo not given)	?	-4%	6%[59 µM]	?	-23%
Cc1ccc(-n2c(=S)[nH]c3[nH]ncc3c2=O)cc1	-30%	-25%	35µM*	?	42%
Oc1c(C=NCc2ccccc2)sc2ccccc12	89µM*	10%	?	?	?
COc1cc(C=O)c(Cl)cc1OCC(N)=O	-2%	22%	7%	-3%	41%
O=C(N/N=C/c1cccc([N+](=O)[O-])c1O)C(O)(c1ccccc1)c1ccccc1	?	?	.	-28%	36%

Source: PubChem BioAssay
